Experimental data taken from ChEMBL document CHEMBL3988442, “University of Dundee, Small-Polar-MMV Screening Library” (2021).
Screen size: about 48,000 compounds; about 13,000 (27%) showed an effect of 50% or more. Some of the results follow.

Tested on: Wolbachia pipientis
Experiment: Anti-Wolbachia Cell-Based Screen
Assay type: functional
Design: scale not given: in the data most compounds retested in dose-response had high values
Settings: 5 µM

Row | Compound | Percent Effect
1 | Cc1cncc(C(=O)N2CCNCC2C(=O)NCc2ccncc2)c1 (stereo not drawn) | -0.08971%
2 | CC(=O)c1ccc(N2CCN(C(=O)NCc3cc[nH]n3)CC2)cc1 | 106.6%
3 | COCC(=O)N1CCC(=O)N(C2CCCC2)Cc2ccccc21 | 125.1%
4 | Cc1nnc([C@H]2C[C@H]3OCC[C@H]3N(S(=O)(=O)CC(C)C)C2)o1 | -13.43%
5 | Cc1ccc(CN(C)C(=O)c2n[nH]c(N)c2-c2ccccc2)o1 | 90.65%
6 | CS(=O)(=O)NC1CCN(C(=O)c2ccc(F)cc2)CC1 | 22.77%
7 | CNc1nc(CNC(=O)Nc2cccc(F)c2)cs1 | -0.1987%
8 | Cc1ccc(-c2cn3c(n2)CO[C@@H](CNCc2nccs2)C3)cc1 | -9.469%
9 | CC(C)c1nc(N2CC(N3CCCCC3C)C2)c2cnn(C)c2n1 (stereo not drawn) | 11.15%
10 | CCN1C(=O)C2(CCOCC2)c2cc(NC(=O)c3csnn3)ccc21 | 5.242%
11 | O=C1Nc2ccccc2C12CCCN(Cc1ccc3c(c1)OCCO3)C2 (stereo not drawn) | -17.7%
12 | Cc1cnc(N2CCC(c3ccccc3)CC2)nc1-c1ccnn1C | -8.504%
13 | CC(C)c1cccc(CSc2nnc(CN3CCCC3=O)o2)n1 | 6.014%
14 | O=C1CCC(=O)N1c1nn(Cc2ccccc2)cc1Cl | 98.19%
15 | Cc1cnnn1Cc1nnn2c1CN(Cc1cccs1)CCC2.O=C(O)C(F)(F)F | -1.131%
16 | Cc1cc(CN(C)C(=O)c2cc(COc3ccccc3)[nH]n2)n[nH]1 | -16.83%
17 | CCNC(=O)[C@@H]1C[C@H](NC(=O)c2ccccc2C#N)CN1CCCSC | -7.827%
18 | CC(=O)N1CCC2(CC1)CNc1ccc(F)cc12 | -3.15%
19 | Cc1csc(C2CCCCN2C(=O)Cn2cncn2)n1 (stereo not drawn) | -6.402%
20 | Cn1cnnc1C1CCCN(C(=O)c2cc(-c3ccccc3)on2)C1 (stereo not drawn) | 103.3%
21 | Nc1nc2c(c(NCc3nc(-c4ccncc4)n[nH]3)n1)CCCC2 | -1.758%
22 | CCCn1ncnc1C(C)NC(=O)C1CCN(CC(N)=O)CC1 (stereo not drawn) | -16.66%

Row | Compound | Percent Effect
23 | COc1ccc(-c2n[nH]c(C)c2CC(=O)NCCN2CCOCC2)cc1 | 95.82%
24 | CNc1ncc(CN(C)Cc2cc(O)c3cc(C)cc(C)c3n2)cn1 | 2.553%
25 | CC(Cn1ccnc1)NC1CCN(Cc2cccc(O)c2)CC1 (stereo not drawn) | -6.042%
26 | O=C(c1nnn(-c2ccc(C(F)(F)F)cc2)n1)N1CCC(O)CC1 | 4.237%
27 | O=c1cc(N2CCNCC2)cnn1CCCn1cccn1 | 6.31%
28 | Cn1cc(C2CC(=O)NC23CCN(Cc2ccncc2)CC3)cn1.O=C(O)C(F)(F)F.O=C(O)C(F)(F)F (stereo not drawn) | 100.3%
29 | O=C([C@@H]1CCO[C@@H]2CCN(Cc3cccnc3)C[C@H]21)N1CCCCO1 | 13.27%
30 | COCCN1CC2(CCC1=O)CCN(Cc1nnc(C)o1)CC2 | 2.828%
31 | COc1ccccc1OCc1cc(C(=O)N2CCN[C@H](C)C2)n[nH]1 | 8.163%
32 | COc1ccc(C)c2c1N(C(=O)c1cnc(C)s1)CCC2 | 46.61%
33 | Cc1ncccc1-c1cc2cccnc2n1CCCNC(=O)C1CC1.Cl | 102.7%
34 | CN(C)CCC1CCCCN1Cc1cnc(-c2ccccn2)nc1 (stereo not drawn) | -28.12%
35 | Cc1ccc(NC2CCN(C(=O)COC3CCCCC3)CC2)nn1 | 112.2%
36 | CCC(C)Oc1ccc(CNCCc2c[nH]cn2)cc1Cl (stereo not drawn) | 95.83%
37 | CC(CO)N(C)C(=O)c1cn(-c2ccc(Br)cc2)cn1 (stereo not drawn) | -3.083%
38 | CC(C)OCCS(=O)(=O)N1CCCC1c1cccc(N(C)C)c1 (stereo not drawn) | 4.069%
39 | O=c1cc(CN(Cc2ccco2)C2CC2)nc2ccc(Br)cn12 | -5.391%
40 | Cc1cccc(N2CCN(C(=O)CN3CCN(CCO)CC3)CC2)c1 | -11.5%
41 | Cc1nc(C)c(C)c(NCCSc2ccccn2)n1 | -2.821%
42 | C1CCN(CCN2CCCCC2C2OCCO2)CC1 (stereo not drawn) | 105.6%
43 | Nc1cc2c(nn1)CCN(C(=O)c1ccc(-c3ccco3)[nH]c1=O)C2 | 1.419%
44 | Cc1ccc2nc(CSCC(=O)Nc3nnc(C(C)C)s3)cc(=O)n2c1 | 91.49%

Row | Compound | Percent Effect
45 | CCC(c1nc(CC(C)C)nn1-c1ccccn1)n1cccn1 (stereo not drawn) | -7.483%
46 | O=C(Nc1ccccc1)C1CN(CC2CCOCC2)CC12CCOCC2.O=C(O)C(F)(F)F (stereo not drawn) | -3.242%
47 | CCN1C(=O)C(c2ccccc2)CC12CCN(c1ncccn1)CC2 (stereo not drawn) | -1.132%
48 | CC(=O)c1c(C)cc(C)c(CS(=O)(=O)c2nccn2C)c1C | -11.41%
49 | CC(C)N1CCC(Cc2cc(-c3ccccc3C(=O)O)ncn2)CC1 | -18.63%
50 | Cc1nc(O)cc(CN2C[C@H](NC(=O)C3CCCC3)[C@@H](C3CC3)C2)n1 | 0%
51 | CC(C)COC(=O)N1CC(=O)N(CCc2ccccc2)CC(O)C1 (stereo not drawn) | 128.8%
52 | CCOC(=O)[C@]12CCCN(Cc3cccs3)C[C@H]1CN(CC(C)C)C2.O=C(O)C(F)(F)F.O=C(O)C(F)(F)F | 98.32%
53 | CN(C)c1ncc2c(n1)CCCC2NC(=O)c1ccsc1 (stereo not drawn) | -6.116%
54 | CCc1nc(NCCCn2cccn2)c2c(n1)c(C)nn2C | 10.76%
55 | CN(C)C(=O)N1CCC(c2nc3ccc(N4CCCC4)cn3n2)CC1.O=C(O)C(F)(F)F | -5.461%
56 | Cc1csc(C2(NCc3ccc(OCC(F)F)cc3)CCCC2)n1 | -12.46%
57 | COc1ccc(-c2nnc(CN3CCNC(=O)C3)o2)cc1 | -34.6%
58 | O=C(c1ccc(Br)o1)N1CCCC(n2cncn2)C1 (stereo not drawn) | 3.935%
59 | CC(C)N1CCC(Cc2cc(-c3cc(F)ccc3C(=O)O)ncn2)C1 (stereo not drawn) | 139.5%
60 | CN(Cc1ccsc1)C(=O)c1cccc(S(=O)(=O)NCC2CCCO2)c1 (stereo not drawn) | 104.2%
61 | Cc1cccc2nc(CSCC(=O)Nc3nnc(C(C)C)s3)cc(=O)n12 | 122.4%
62 | CC(=O)N(Cc1ncc(C)o1)C1CCN(Cc2csc(C)n2)C1 (stereo not drawn) | 123.5%
63 | CCn1nc(C)c(CNC(=O)c2cn(CC3CCCO3)nn2)c1C (stereo not drawn) | 113.5%
64 | O=C(c1cccc(Cl)c1)N1CCCC(Nc2ccc(F)cc2)C1 (stereo not drawn) | -14.25%
65 | COC(=O)CCC(=O)N1CCC2(CN(Cc3cccc(Cl)c3)C2)C1 | 11.86%
66 | CN1CCCC(N2CCN(c3nc4ccccn4c3C#N)CC2)C1 (stereo not drawn) | 6.11%

Row | Compound | Percent Effect
67 | CNC(=O)[C@@H]1COC[C@H]2CN(C(=O)c3ccc(C)c(C)c3)C[C@H]21 | -0.6496%
68 | COc1ccccc1C(=O)Nc1ccc([C@@H](O)[C@H]2COCC(=O)N2)cc1 | -5.781%
69 | CN1CCN(c2ccc(NCc3ccc([S+](C)[O-])cc3)cn2)CC1 (stereo not drawn) | -11.28%
70 | Cc1nc(C)c(C(=O)N2CCCC2(C)C(=O)NC2CCCC2)s1 (stereo not drawn) | 95.95%
71 | CCN1CCc2[nH]nc(C(=O)N3CCCC3C)c2C1.O=C(O)C(F)(F)F (stereo not drawn) | -0.9609%
72 | Cc1cnc2n(c1=O)CC(C(=O)Nc1cccc3cccnc13)CS2 (stereo not drawn) | 0.1912%
73 | Cn1cc(CN2CCc3ccc(=O)n(CC4CC4)c3CC2)cn1 | 115.2%
74 | CCN(CC)CCCC(C)NC(=O)c1ccccc1-n1cccn1 (stereo not drawn) | 7.306%
75 | CC(c1ccccn1)N(C)Cc1cccc(C(=O)Nc2nccn2C)c1 (stereo not drawn) | 66.38%
76 | CC(SCCC(=O)NC(N)=O)c1cccc(F)c1 (stereo not drawn) | -9.647%
77 | O=C(NCc1cccnc1)N1CCc2ncnc(C3CC3)c2CC1.O=C(O)C(F)(F)F | -6.522%
78 | COc1cccc2c1OCC(C(=O)N1CCN(C3CCCC3)C(=O)C1)C2 (stereo not drawn) | -9.278%
79 | CCOCC1CN(c2ccc(C)nn2)Cc2nn(CC)cc21.O=C(O)C(F)(F)F.O=C(O)C(F)(F)F (stereo not drawn) | 10.42%
80 | NS(=O)(=O)c1cc(C(=O)N2CCCCC2)cs1 | 6.219%
81 | COc1ccc(Br)cc1CCC(=O)N1CCC(O)CC1 | -2.628%
82 | COCCN(C)CC1CCCN1S(=O)(=O)Cc1ccccc1F (stereo not drawn) | 4.481%
83 | CCCc1cc(=O)n(CC(=O)NC(C)C)c(-n2nc(C)cc2C)n1 | 152.6%
84 | O=C(c1ccc(=O)[nH]c1)N1CCC(Oc2cccc(C(F)(F)F)c2)CC1 | -22.64%
85 | Cc1ccc(OCC(=O)N(C)Cc2ccc(F)cc2)cn1 | -1.613%
86 | Cc1csc(CNC(=O)Nc2cc(C(F)(F)F)c[nH]c2=O)n1 | -4.751%
87 | O=C(CCN1CCOC(C(F)(F)F)C1)NCc1cccc(Cl)c1 (stereo not drawn) | -5.951%
88 | c1ccc(Cc2noc(CN3CCCCC3C3OCCO3)n2)cc1 (stereo not drawn) | -5.666%

Row | Compound | Percent Effect
89 | COc1ccc(CCNC(=O)N2CCN(C)[C@@H]3CS(=O)(=O)C[C@@H]32)cc1 | 3.976%
90 | CC(C)N(C)Cc1nnc2n1CCN(CC1CC1)CC2.O=C(O)C(F)(F)F.O=C(O)C(F)(F)F | 9.045%
91 | CCCNC(=O)CCc1ccnc2ccccc12 | -4.736%
92 | N#Cc1ccc(NCCCOCC2CCCO2)c(F)c1 (stereo not drawn) | -11.95%
93 | Cc1nc(NC(C)C)nc2c1CN(Cc1nccn1C)CC2 | 3.247%
94 | Fc1ccc(CN2CCCC(c3cc4ncccc4[nH]3)C2)cc1 (stereo not drawn) | 39.65%
95 | CCNc1ncnc2c1CN(C1CCCNCC1)C(=O)CN2C (stereo not drawn) | 112.3%
96 | Cc1nc[nH]c1CN1CCN(C(=O)CCC(F)(F)F)[C@H]2CS(=O)(=O)C[C@H]21 | 0%
97 | Cc1ccc(C(=O)N2CCC3(CC(N(C)c4ccncn4)C3)C2)cn1 (stereo not drawn) | 100.9%
98 | Cc1nc(CN2CCO[C@@H]3CN(C(=O)NC(C)C)CC[C@@H]3C2)cs1.O=C(O)C(F)(F)F | -13.31%
99 | CS(=O)(=O)N1CCOCC2(CCN(C(=O)c3cccnc3)CC2)C1.O=C(O)C(F)(F)F | -2.226%
100 | NC(=O)Cn1cc(NC(=O)NCC2CCN(c3ccccc3)C2)cn1 (stereo not drawn) | 6.849%
101 | COc1ccccc1CCNC(=O)N1CCC(n2cncn2)CC1 | 106.2%
102 | CCOc1ccccc1CSCCn1nc2ccccn2c1=O | -0.2652%
103 | N#Cc1cccnc1NC1CCN(c2ccccc2OC(F)F)C1=O (stereo not drawn) | -11.66%
104 | Cc1cc(NC(=O)C(C)N2CCN(c3nc(C)cs3)CC2)on1 (stereo not drawn) | 1.656%
105 | O=C(NCc1ccc(-n2cncn2)nc1)c1cnccn1 | 91.78%
106 | Cc1noc(C)c1CNS(=O)(=O)N(C)Cc1ccc(Cl)cc1 | -11.55%
107 | COc1ccc2c(c1)ncn2C[C@]1(O)CCCN2CCCC[C@@H]21 | 108.1%
108 | O=C(NCCc1nc(C2CC2)no1)[C@H]1CNC[C@H](C(=O)N2CCCC2)C1 | 183.5%
